Assay outcomes deposited in PubChem BioAssay by SRMLSC.
An excerpt weighted towards active compounds, which were near 6.8% of everything screened.
A340 absorber: compounds absorbing at 340 nm; compound absorbance at 340 nm, fold over control; 65,000 tested, under 10 active; fold change at 10 µM;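 active means at 10 µM dose, initial 340 nm absorbance at least 2 fold that of control wells; inactive means change under 2 fold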;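 further: initial absorbance extrapolated from kinetic A340 decline of NADH oxidation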
PMK inhibit: inhibitors of Streptococcus pneumoniae phosphomevalonate kinase | inhibition, % at 10 µM | AID 539 | 65,000 compounds, 0.49% hits | purified PMK, PK/LDH-coupled NADH absorbance 340 nm;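 active means top-ranked compounds by inhibition in the single 10 µM screen, taking a fixed number of the strongest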;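 further: 0% = full reaction with DMSO carrier and 100% = background rate without enzyme reaction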
DPM-DC inhibit: blocks S. pneumoniae diphosphomevalonate decarboxylase; purified DPM-DC, PK/LDH coupled NADH fluorescence; AID 556; 65,000 compounds, 0.49% hits; calls only at 10 µM;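 active means the 320 compounds with the highest percent inhibition in the single-dose primary screen, excluding strongly autofluorescent ones, cut at about 32% in these data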;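 further: kinetic rate of NADH fluorescence loss reporting ADP formed by the decarboxylase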
NADH coupling: blocks coupling enzymes of NAD/NADH assays; AID 774; IC50, µM (series often up to 10 µM), for inactives: top-dose inhibition; 65,000 compounds, 0.02% hits; coupled PK/LDH NADH assays, four targets;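 active means single-dose screening hits from any of four coupled enzyme assays that gave an IC50 when retested across doses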;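 further: the DPM-DC format reads NADH fluorescence rather than 340 nm absorbance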
MK inhibit: inhibitors of Streptococcus pneumoniae mevalonate kinase; purified MK, PK/LDH-coupled NADH absorbance 340 nm; inhibition, % at 10 µM; 65,000 compounds, 0.48% hits; AID 555;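 active means ranked among the strongest by inhibition in the single 10 µM screen, a fixed top-ranked set picked for dose follow-up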
Autofluor 339: intrinsic fluorescence of library compounds, ex339/em460 – biochemical, MLSMR library, data from DPM-DC assay, artefact control, profiling panel | compound autofluorescence, ex339/em460 nm, NADH buffer; hits give high values; 1 = no-compound wells, NADH background | fluorescence fold increase at 10 µM | 65,000 compounds, 5.5% hits;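 active means at 10 µM, mean starting fluorescence two-fold or more over control wells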;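 further: signal is the first read of a kinetic run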
Numbers without * were called inactive.

`CC1CC(C)CN(S(=O)(=O)c2ccc(C(=O)Nc3nnc(-c4cccs4)o3)cc2)C1` (configuration not stated) gave A340 absorber 1.1, PMK inhibit 6, NADH coupling 4%, MK inhibit 1 and Autofluor 339 3.8*.
For Cc1ccccc1N(CC(=O)NCC1CCCO1)C(=O)C1(C)CC(=O)N=C2C=CC=CN21 (configuration not stated) the results were A340 absorber 0.99, PMK inhibit 12, NADH coupling 6%, MK inhibit 17 and Autofluor 339 3.3*.
`Nc1ncnc2oc(-c3ccco3)c(-c3ccco3)c12` gave A340 absorber 1, PMK inhibit 3, NADH coupling 6%, MK inhibit 15 and Autofluor 339 2.4*.
Screening Cc1ccc2cccc(SCC(=O)NCc3ccco3)c2n1 returned A340 absorber 1.1, PMK inhibit 8, NADH coupling 8%, MK inhibit 8 and Autofluor 339 3.9*.
For c1ccc(-c2nn3c(-c4ccco4)nnc3s2)nc1 the results were A340 absorber 1.1, PMK inhibit 0, DPM-DC inhibit inactive, NADH coupling 2%, MK inhibit 6 and Autofluor 339 1.2.
For Cn1c(SCCOc2cccc(Cl)c2)nnc1-c1ccncc1 the results were A340 absorber 1, PMK inhibit 5, DPM-DC inhibit inactive, NADH coupling 32%, MK inhibit 90* and Autofluor 339 1.
Cc1c(C)c2cc(Cl)c(O)c(CN3CCN(C)CC3)c2oc1=O was read as A340 absorber 1.1, PMK inhibit 5, NADH coupling 4%, MK inhibit 2 and Autofluor 339 2.3*.
Screening O=C(O)c1ccc2cccc(Cl)c2c1O returned A340 absorber 1.1, PMK inhibit 8, DPM-DC inhibit inactive, NADH coupling 12%, MK inhibit 5 and Autofluor 339 2.5*.
Screening Cc1cc(Cl)ccc1OCc1nc(-c2ccc(O)cc2)n[nH]1 returned A340 absorber 1, PMK inhibit 0, DPM-DC inhibit inactive, NADH coupling 5%, MK inhibit 6 and Autofluor 339 1.
Screening CCCCC(=O)Nc1cccc2c1C(=O)N(c1ccccc1)C2=O returned A340 absorber 1, PMK inhibit 0, DPM-DC inhibit inactive, NADH coupling 3%, MK inhibit 9 and Autofluor 339 1.1.
`CCn1c(C(=O)Nc2ccsc2C(=O)OC)cc2sc(Cl)cc21` gave A340 absorber 1.1, PMK inhibit 0, NADH coupling 13%, MK inhibit 26 and Autofluor 339 2.1*.
COc1cc2cc(C(c3nnnn3C3CCCC3)N3CCCCCC3)c(=O)[nH]c2cc1OC (configuration not stated) was read as A340 absorber 1, PMK inhibit 11, DPM-DC inhibit inactive, NADH coupling 4%, MK inhibit 8 and Autofluor 339 1.6.
For CCOc1ccc(CCNC(=O)C2CCCN(C(=O)N(C)C)C2)cc1OCC (configuration not stated) the results were A340 absorber 0.98, PMK inhibit 21, DPM-DC inhibit inactive, NADH coupling 7%, MK inhibit 0 and Autofluor 339 1.
Cc1cc2oc(=O)cc(C)c2cc1NC(=O)CCC(=O)O was read as A340 absorber 0.99, PMK inhibit 5, DPM-DC inhibit inactive, NADH coupling 11%, MK inhibit 9 and Autofluor 339 2.5*.
`O=C(Nc1c(C(=O)Nc2cccc(F)c2)oc2ccccc12)c1ccc2c(c1)OCO2` gave A340 absorber 1.1, PMK inhibit 6, NADH coupling 3%, MK inhibit 0 and Autofluor 339 5*.
Clc1ccc(COn2nnc3ccccc32)c(Cl)c1 was read as A340 absorber 1.1, PMK inhibit 6, DPM-DC inhibit inactive, NADH coupling 4%, MK inhibit 7 and Autofluor 339 1.1.
`Cc1nc2c(c(=O)n1CC1CCCO1)c1nc3ccccc3nc1n2Cc1ccc2c(c1)OCO2` (configuration not stated) gave A340 absorber 1.1, PMK inhibit 2, DPM-DC inhibit inactive, NADH coupling 1%, MK inhibit 0 and Autofluor 339 1.9.
For CCN1CCCC1CNC(=O)c1cc2c(-c3cccc(OC)c3)nn(C)c2s1 (configuration not stated) the results were A340 absorber 1, PMK inhibit 9, NADH coupling 8%, MK inhibit 7 and Autofluor 339 5*.
Screening CC(C)c1nc2sc3c(SCC(=O)NCc4ccco4)ncnc3c2c2c1CCC2 returned A340 absorber 1.1, PMK inhibit 0, DPM-DC inhibit inactive, NADH coupling 4%, MK inhibit 11 and Autofluor 339 1.1.
For COc1nc(-c2ccccc2)ccc1-c1noc(-c2ccccc2F)n1 the results were A340 absorber 1.1, PMK inhibit 8, NADH coupling 6%, MK inhibit 4 and Autofluor 339 3.9*.
Screening CC1Cc2nc(SCC(=O)NCc3ccco3)n(Cc3ccccc3)c(=O)c2S1 (configuration not stated) returned A340 absorber 1.1, PMK inhibit 6, DPM-DC inhibit inactive, NADH coupling 7%, MK inhibit 6 and Autofluor 339 1.
For O=C(NCc1ccco1)c1cnn2c(C(F)(F)F)cc(-c3ccccc3)nc12 the results were A340 absorber 1, PMK inhibit 0, DPM-DC inhibit inactive, NADH coupling 1%, MK inhibit 0 and Autofluor 339 1.2.
Screening CCOc1ccc(C2c3c(oc4ccccc4c3=O)C(=O)N2c2ccccn2)cc1OC (configuration not stated) returned A340 absorber 1.1, PMK inhibit 1, DPM-DC inhibit inactive, NADH coupling 3%, MK inhibit 4 and Autofluor 339 1.1.
COc1ccc(N=c2oc3c(OC)cccc3cc2C(=O)NCc2ccco2)c(OC)c1 was read as A340 absorber 1.1, PMK inhibit 3, DPM-DC inhibit inactive, NADH coupling 4%, MK inhibit 8 and Autofluor 339 1.1.
`CCCN(CCC)c1nc(C)cc(C(C#N)c2nc3ccccc3o2)n1` (configuration not stated) gave A340 absorber 1, PMK inhibit 8, DPM-DC inhibit inactive, NADH coupling 4%, MK inhibit 5 and Autofluor 339 2.2*.
Screening Nc1nc(N2CCOCC2)nc2ccccc12 returned A340 absorber 1, PMK inhibit 2, NADH coupling 7%, MK inhibit 12 and Autofluor 339 4*.
Screening Cc1cc(OCCOCCN2CCCC2)ccc1C(C)C returned A340 absorber 1.1, PMK inhibit 2, DPM-DC inhibit inactive, NADH coupling 14%, MK inhibit 41* and Autofluor 339 1.1.
Screening CCOc1ccc(-c2nnc(-c3ccco3)o2)cc1OCC returned A340 absorber 1, PMK inhibit 10, NADH coupling 11%, MK inhibit 12 and Autofluor 339 3.7*.
